# Measurements reported in the antibiotic and cytotoxicity screens of Wong et al. (2023).
# In all, about 39,000 compounds went through this assay and about 1,500 (3.8%) were called active. This excerpt belongs to a sample that is enriched for actives.
# Test system: HSkMC (human skeletal muscle cells)
# Experiment: cytotoxicity call (relative viability < 0.9)
# Settings: 10 µM
row,SMILES,cytotoxicity call
1,O=C(CN1CCOCC1)NCC[C@H]1CC[C@H](NC(=O)c2ccccc2F)[C@@H](CO)O1,inactive
2,COC(=O)c1ccc(C(=O)OC)nc1,active
3,O=C(O)c1cncnc1N1CCCC1,inactive
4,C=C(O)C(=O)O,inactive
5,COc1ccc(NC(=O)Nc2ccc3c(c2)CC(=O)N([C@H](C)CO)C[C@@H](C)[C@H](CN(C)Cc2ccc(C(F)(F)F)cc2)O3)cc1,inactive
6,C[C@@H]1CCCCO[C@H](CN(C)C(=O)Nc2cccc3ccccc23)[C@H](C)CN([C@@H](C)CO)C(=O)c2cc(NC(=O)C3CCCCC3)ccc2O1,inactive
7,COc1cccc(CNC(=O)c2cc3c(c(-c4cccc(-c5cccc(C#N)c5)c4)n2)[C@H](CCO)N([S@@](=O)C(C)(C)C)C3)c1,inactive
8,C[C@H](CO)N1C[C@H](C)[C@@H](CN(C)S(=O)(=O)c2ccc(Cl)cc2)Oc2c(NC(=O)Nc3ccc(C(F)(F)F)cc3)cccc2C1=O,inactive
9,CC(C)CC#Cc1ccc2c(c1)O[C@H](CN(C)C(=O)c1ccccn1)[C@@H](C)CN([C@H](C)CO)S2(=O)=O,inactive
10,O=C(O[C@@H]1O[C@@H]2COC(=O)c3cc(O)c(O)c(O)c3-c3c(cc(O)c(O)c3O)C(=O)O[C@H]2[C@H](OC(=O)c2cc(O)c(O)c(O)c2)[C@H]1OC(=O)c1cc(O)c(O)c(O)c1)c1cc(O)c(O)c(O)c1,active
11,Cc1cc(C)c(N(Cc2ccccc2)S(=O)(=O)c2ccc(OCCNC(=O)c3cc4ccccc4o3)cc2)c(C(=O)NO)c1,active
12,C[C@@H]1CCCCO[C@H](CN(C)S(=O)(=O)c2ccc(Cl)cc2)[C@H](C)CN([C@H](C)CO)C(=O)c2cc(NS(=O)(=O)c3ccccc3)ccc2O1,inactive
13,CC(C)NC(=O)N(C)C[C@@H]1Oc2ccc(NS(=O)(=O)c3ccc(F)cc3)cc2CC(=O)N([C@H](C)CO)C[C@@H]1C,inactive
14,COc1cccc(S(=O)(=O)N2C[C@H](O)COC[C@H]3O[C@H](CC(=O)N4CCN(C)CC4)CC[C@@H]32)c1,inactive
15,C[C@@H]1CN([C@@H](C)CO)C(=O)Cc2cc(NS(=O)(=O)c3cn(C)cn3)ccc2O[C@@H]1CN(C)C(=O)Nc1ccc(F)cc1,inactive
16,COc1ccc(CN(C)C[C@@H]2OCCCC[C@H](C)Oc3ccc(NC(=O)C4CCCCC4)cc3C(=O)N([C@@H](C)CO)C[C@H]2C)cc1,inactive
17,C[C@@H]1CN([C@H](C)CO)C(=O)c2c(c3ccccc3n2C)-c2ccccc2CO[C@H]1CN(C)Cc1ccccc1C(F)(F)F,active
18,Cc1ccc(S(=O)(=O)N(C)C[C@H]2Oc3ccc(NC(=O)Nc4ccc(C(F)(F)F)cc4)cc3CC(=O)N([C@H](C)CO)C[C@@H]2C)cc1,active
19,C[C@@H]1CCCCO[C@H](CN(C)Cc2ccc(Cl)c(Cl)c2)[C@H](C)CN([C@@H](C)CO)C(=O)c2cc(NC(=O)c3ccccc3)ccc2O1,inactive
20,CO[C@@]1(NC(=O)[C@@H](C(=O)O)c2ccc(O)cc2)C(=O)N2C(C(=O)O)=C(CSc3nnnn3C)CO[C@@H]21,inactive
21,Cc1ccc(S(=O)(=O)N(C)C[C@H]2OCCCC[C@H](C)Oc3ccc(NS(=O)(=O)c4ccc(F)cc4)cc3C(=O)N([C@@H](C)CO)C[C@@H]2C)cc1,inactive
22,O=C(OC[C@H]1O[C@@H](OC(=O)c2cc(O)c(O)c(O)c2)[C@H](OC(=O)c2cc(O)c(O)c(O)c2)[C@@H](OC(=O)c2cc(O)c(O)c(O)c2)[C@@H]1OC(=O)c1cc(O)c(O)c(O)c1)c1cc(O)c(O)c(O)c1,active
23,N[C@@H]1CCCN(c2c(Br)cnc3[nH]cc(NC(=O)C4CC4)c23)C1,active

row,SMILES,cytotoxicity call
1,CN(C)CCN1CC2(CCN(C(=O)c3cnccn3)CC2)OCC1=O,inactive
2,Cc1c(N)nc([C@H](CC(N)=O)NC[C@H](N)C(N)=O)nc1C(=O)N[C@H](C(=O)N[C@H](C)[C@@H](O)[C@H](C)C(=O)N[C@H](C(=O)NCCc1nc(-c2nc(C(=O)NCCCNCCCCN)cs2)cs1)[C@@H](C)O)[C@@H](O[C@@H]1O[C@@H](CO)[C@@H](O)[C@H](O)[C@@H]1O[C@@H]1O[C@H](CO)[C@@H](O)[C@H](OC(N)=O)[C@@H]1O)c1c[nH]cn1,active
3,C[C@@H]1CN([C@@H](C)CO)C(=O)c2c(c3ccccc3n2C)-c2ccccc2CO[C@@H]1CN(C)Cc1ccc(C(F)(F)F)cc1,inactive
4,COc1ccc(-c2ccc3n(c2=O)C[C@@H]2[C@@H](CO)[C@H](C(=O)NCC4CC4)[C@H]3N2S(C)(=O)=O)cc1,inactive
5,C[C@H](CO)N1C[C@H](C)[C@@H](CN(C)S(C)(=O)=O)OCCCC[C@H](C)Oc2ccc(NS(=O)(=O)c3cn(C)cn3)cc2C1=O,inactive
6,Cn1cnc(-c2cc3nccc(Oc4ccc(NC(=S)NC(=O)Cc5ccccc5)cc4F)c3s2)c1,inactive
7,C[C@H](CO)N1C[C@H](C)[C@@H](CN(C)Cc2ccc(C(F)(F)F)cc2)Oc2ccc(NC(=O)Cc3cn(C)c4ccccc34)cc2C1=O,inactive
8,COc1ccc(S(=O)(=O)Nc2ccc3c(c2)CC(=O)N([C@@H](C)CO)C[C@H](C)[C@@H](CN(C)S(=O)(=O)c2ccc(C)cc2)O3)cc1,inactive
9,COc1ccc(C#Cc2cccc(-c3nc(C(=O)N4CCN(Cc5ccccc5)CC4)cc4c3[C@@H](CCO)N(S(=O)C(C)(C)C)C4)c2)cc1OC (stereo partly drawn),inactive
10,CC(C)NC(=O)N1Cc2cc(C(=O)NC3CCCCC3)nc(-c3cccc(-c4cccnc4)c3)c2[C@H]1CCO,active
11,COc1ccc(S(=O)(=O)N(C)C[C@@H]2Oc3ccc(NS(=O)(=O)c4cn(C)cn4)cc3C(=O)N([C@@H](C)CO)C[C@@H]2C)cc1,inactive
12,O=C(N/N=C/[C@H](O)[C@@H](O)[C@H](O)[C@H](O)CO[C@H]1O[C@H](CO)[C@H](O)[C@H](O)[C@H]1O)c1ccccn1,inactive
13,Cc1ccccc1[C@@H](c1ncccc1C)N(C)C(=O)C1CCN(CCOc2ccc(Cl)cc2Cl)CC1,active
14,C[C@@H]1CCCCO[C@@H](CN(C)S(=O)(=O)c2ccccc2)[C@H](C)CN([C@@H](C)CO)C(=O)c2cc(NS(=O)(=O)c3cn(C)cn3)ccc2O1,inactive
15,C[C@@H]1CN([C@@H](C)CO)C(=O)Cc2cc(NC(=O)Nc3cccc4ccccc34)ccc2O[C@@H]1CN(C)Cc1ccncc1,inactive
16,COC(=O)C1=C(C#N)NC(C)=C(C(=O)OC(C)C)C1c1cccc([N+](=O)[O-])c1 (stereo not drawn),inactive
17,C[C@@H]1CN([C@@H](C)CO)C(=O)c2c(c3ccccc3n2C)-c2ccccc2CO[C@@H]1CN(C)C(=O)c1cc(Cl)cc(Cl)c1,inactive
18,C[C@@H]1CCCCO[C@H](CN(C)S(=O)(=O)c2cccs2)[C@H](C)CN([C@@H](C)CO)C(=O)c2cc(NC(=O)Nc3ccc(C(F)(F)F)cc3)ccc2O1,active
19,Cc1ccc(C(=O)Nc2ccc(S(=O)(=O)O)c3cc(S(=O)(=O)O)cc(S(=O)(=O)O)c23)cc1NC(=O)c1cccc(NC(=O)Nc2cccc(C(=O)Nc3cc(C(=O)Nc4ccc(S(=O)(=O)O)c5cc(S(=O)(=O)O)cc(S(=O)(=O)O)c45)ccc3C)c2)c1,inactive
20,C[C@H]1CCCCO[C@H](CN(C)Cc2ccc(Cl)c(Cl)c2)[C@@H](C)CN([C@@H](C)CO)C(=O)c2cc(NC(=O)NC3CCCCC3)ccc2O1,active
21,Cc1noc(C)c1NC(=O)N(C)C[C@H]1OCCCC[C@@H](C)Oc2ccc(NS(=O)(=O)c3cccs3)cc2C(=O)N([C@H](C)CO)C[C@@H]1C,inactive
22,O=C(C[C@@H]1C=C[C@@H](NC(=O)c2cccc(F)c2)[C@H](CO)O1)NCCN1CCCC1,inactive
23,N[C@@H]1CC[C@@H](CCn2cc(-c3cccc(F)c3)nn2)O[C@H]1CO,inactive

row,SMILES,cytotoxicity call
1,C[C@@H]1CCCCO[C@@H](CN(C)Cc2ccc3c(c2)OCO3)[C@@H](C)CN([C@H](C)CO)C(=O)c2cc(NC(=O)Nc3cccc4ccccc34)ccc2O1,inactive
2,COc1ccc(NC(=O)Nc2ccc3c(c2)C(=O)N([C@H](C)CO)C[C@H](C)[C@@H](CN(C)Cc2ccc(-c4ccccc4)cc2)O3)cc1,inactive
3,Oc1ccc([C@@H]2C=CCC2)cc1,inactive
4,C[C@@H]1CN([C@@H](C)CO)C(=O)c2cc(NS(=O)(=O)c3ccc(F)cc3)ccc2O[C@@H]1CN(C)Cc1ccc(-c2ccccc2)cc1,active
5,C[C@H]1CN([C@@H](C)CO)C(=O)CCCn2nncc2CO[C@H]1CN(C)C(=O)CCCN(C)C,inactive
6,Cc1ccc2c(c1)c1nc3ccccc3nc1n2Cc1ccccc1,inactive
7,CC(C)Nc1ncnc(N)c1[N+](=O)[O-],inactive
8,COc1ccccc1C#Cc1ccc2c(c1)O[C@@H](CN(C)Cc1ccncc1)[C@@H](C)CN([C@@H](C)CO)S2(=O)=O,inactive
9,C[C@H]1CN([C@@H](C)CO)C(=O)c2cccc(NS(=O)(=O)c3cn(C)cn3)c2O[C@@H]1CN(C)CC1CCCCC1,inactive
10,Cc1ccc(S(=O)(=O)Nc2ccc3c(c2)C(=O)N([C@H](C)CO)C[C@@H](C)[C@H](CN(C)C(=O)Nc2cccc4ccccc24)OCCCC[C@H](C)O3)cc1,inactive
11,COc1ccc(S(=O)(=O)Nc2ccc3c(c2)C(=O)N([C@@H](C)CO)C[C@H](C)[C@@H](CN(C)C(=O)Nc2ccc4c(c2)OCO4)OCCCC[C@H](C)O3)cc1,inactive
12,Cc1ccc(S(=O)(=O)N(C)C[C@@H]2Oc3c(NS(C)(=O)=O)cccc3C(=O)N([C@H](C)CO)C[C@H]2C)cc1,inactive
13,COc1ccc(S(=O)(=O)Nc2ccc3c(c2)C(=O)N([C@H](C)CO)C[C@H](C)[C@@H](CN(C)Cc2ccc(C(=O)O)cc2)OCCCC[C@H](C)O3)cc1,inactive
14,Cc1noc(C)c1NC(=O)Nc1ccc2c(c1)C(=O)N([C@@H](C)CO)C[C@H](C)[C@@H](CN(C)C(=O)Nc1cccc3ccccc13)OCCCC[C@@H](C)O2,inactive
15,C[C@H](CO)N1C[C@H](C)[C@@H](CN(C)C(=O)Nc2ccc(F)cc2)OCCCC[C@H](C)Oc2ccc(NC(=O)Nc3cccc4ccccc34)cc2C1=O,inactive
16,Cc1nnn2c1COC[C@H](CNCC(C)C)C2,inactive
17,C[C@@H]1CN([C@@H](C)CO)C(=O)c2cc(NC(=O)Nc3ccc(C(F)(F)F)cc3)ccc2O[C@H]1CN(C)Cc1ccc(-c2ccccc2)cc1,active
18,C=CCC[C@@H](Cc1ccc(F)cc1)C(=O)O[C@@H](CNC(=O)[C@@H](CC=C)CC(=O)N[C@@H](CO)Cc1ccccc1)c1ccccc1,active
19,C=C(NC(=O)C(=C)NC(=O)c1csc(C2=N[C@H]3c4csc(n4)[C@H]4NC(=O)c5csc(n5)[C@H](C(C)(O)[C@@H](C)O)NC(=O)[C@H]5CSC(=N5)C(=CC)NC(=O)[C@H]([C@@H](C)O)NC(=O)c5csc(n5)[C@]3(CC2)NC(=O)[C@H](C)NC(=O)C(=C)NC(=O)[C@H](C)NC(=O)[C@H]([C@H](C)CC)N[C@@H]2C=Cc3c([C@H](C)O)cc(nc3[C@H]2O)C(=O)O[C@@H]4C)n1)C(N)=O (stereo partly drawn),active
20,C[C@@H]1CN([C@H](C)CO)C(=O)c2cccc(NS(=O)(=O)c3ccc(Cl)cc3)c2O[C@H]1CN(C)C(=O)Nc1ccc(C(F)(F)F)cc1,inactive
21,C[C@@H]1CN([C@H](C)CO)S(=O)(=O)c2ccc(C#CC3CCCC3)cc2O[C@H]1CN(C)C(=O)Cc1ccncc1,inactive
22,C[C@@H]1CN([C@@H](C)CO)C(=O)c2cccc(NC(=O)C3CCCCC3)c2O[C@H]1CN(C)Cc1ccc(Oc2ccccc2)cc1,inactive
